Results taken from PubChem BioAssay.
For some assays here: Results with a measured potency or affinity are listed apart. Activity calls are given as the source filed them.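 Rule for the calls, unless noted: active = fluorescence ratio normalized to control raised more than 50% in primary screen plus both repeat runs; inactive = the rest.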

Experiments:
[1] = system: TRPC4 beta (transient receptor potential cation channel C4), mouse; experiment: activators of mouse TRPC4 channel, confirmation, cell-based, Fluo4 calcium, HEK293 TRPC4beta/mu-opioid, duplicates, 10 µM (AID 2426); conditions: Fluo4 calcium fluorescence, at 10 µM; hits give high values
[2] = system: transient receptor potential cation channel C4 beta (TRPC4), mouse; experiment: activators of mouse TRPC4 channel, confirmation, cell-based, second round, Fluo4, HEK293 TRPC4beta/mu-opioid, 1 µM (AID 2461;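 active = primary screen active and over 50% activation in each of two duplicate runs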); conditions: Fluo4 calcium fluorescence, at 1 µM; hits give high values
[3] = system: TRPC4 (transient receptor potential cation channel C4 beta), mouse; experiment: positive allosteric modulators of mouse TRPC4, confirmation, cell-based, second round, Fluo-4, HEK293 TRPC4beta/mu-opioid, 1 µM (AID 2554;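 active = primary screen hit whose fluorescence ratio, in both repeats, exceeds the weak agonist control mean by 3 SD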); conditions: DAMGO EC20, Fluo-4 calcium flux, at 1 µM; hits give high values
[4] = system: TRPC4 beta (transient receptor potential cation channel C4), mouse; experiment: positive allosteric modulators of mouse TRPC4, confirmation, cell-based, Fluo-4, HEK293 TRPC4beta/mu-opioid (AID 2555;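 active = primary screen hit whose calcium fluorescence ratio, in both repeats, exceeds the weak agonist control mean by 3 SD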); conditions: DAMGO EC20, Fluo-4 calcium flux, at 10 µM; hits give high values
[5] = biological target: Short transient receptor potential channel 4 (Mus musculus) (UniProt Q9QUQ5); experiment: inhibitors of mouse TRPC4 channel, confirmation, cell-based, Fluo4, HEK293 TRPC4beta/mu-opioid (AID 2636;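 active = calcium signal cut by more than 3 SD below the full-agonist control yet still positive, in both repeats and the earlier primary screen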); conditions: DAMGO, Fluo4 calcium flux, at 10 µM; hits give high values
[6] = biological target: Short transient receptor potential channel 4 (Mus musculus) (UniProt Q9QUQ5); experiment: inhibitors of mouse TRPC4 channel, confirmation, cell-based, second round, Fluo4, HEK293 TRPC4beta/mu-opioid, 1 µM (AID 2637;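 active = calcium signal ratio cut to more than 3 SD under the fully stimulated control mean yet still positive, in both repeats and the primary screen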;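 for inhibition: percent of integrated ratio relative to wells lacking test compound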); conditions: Fluo4 calcium flux, DAMGO, at 1 µM; hits give high values
[7] = biological target: Short transient receptor potential channel 4 (Mus musculus) (UniProt Q9QUQ5); experiment: mouse TRPC4 channel activators, dose response, cell-based, HEK293 TRPC4/mu-opioid, Fluo-4 calcium (AID 434937;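 active = primary screen activator hit with a dose response curve and TRPC4 channel activation at any tested dose; inactive = no activation, no dose response, or not a primary hit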)
[8] = biological target: Short transient receptor potential channel 4 (Mus musculus) (UniProt Q9QUQ5); experiment: TRPC4 positive allosteric modulators, dose response, cell-based, HEK293 TRPC4/mu-opioid, Fluo-4 calcium, EC20 DAMGO (AID 434941;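 active = earlier screen potentiator hit that boosts the TRPC4 ion channel at some dose, with a dose response; inactive = no potentiation, no dose response, or not a prior hit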;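 note: calcium entry triggered by an EC20 dose of DAMGO at the co-expressed mu-opioid receptor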)
[9] = biological target: Short transient receptor potential channel 6 (Mus musculus) (UniProt Q61143); experiment: inhibition of mouse TRPC6 channel, confirmation, selectivity assay for TRPC4 inhibitor project, cell-based, HEK293, membrane potential dye, duplicate (AID 434948;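 active = active in primary screen and both duplicates, each dropping signal beyond three positive-control SD with fluorescence still positive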); conditions: HEK293 TRPC6, membrane potential dye fluorescence, at 10 µM, stimulated with maximal-effect acetylcholine; hits give high values
[10] = biological target: Short transient receptor potential channel 6 (Mus musculus) (UniProt Q61143); experiment: activation of mouse TRPC6 channel, confirmation, selectivity assay for TRPC4 activator project, cell-based, HEK293, membrane potential dye, duplicate (AID 434950;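 active = membrane potential signal rise above negative control mean plus 3 SD in both duplicates, also active in the earlier TRPC4 screen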); conditions: HEK293 TRPC6, membrane potential fluorescence, at 10 µM; hits give high values
[11] = biological target: Short transient receptor potential channel 6 (Mus musculus) (UniProt Q61143); experiment: TRPC6 potentiation by TRPC4 potentiator hits, confirmation, selectivity assay for TRPC4 potentiator project, HEK293 cells, membrane potential dye, duplicate (AID 434952;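 active = compound raising the membrane signal above positive-control mean plus 3 SD in both repeats, and a primary screen hit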); conditions: HEK293 TRPC6, membrane potential dye fluorescence, at 10 µM, maximal acetylcholine added after compound; hits give high values
[12] = biological target: Short transient receptor potential channel 4 (Mus musculus) (UniProt Q9QUQ5); experiment: calcium flux activators in TRPC4/5HT1a cells, counter-screen for TRPC4 activator project, cell-based, second counter screen, HEK293 TRPC4/5HT1a, Fluo-4 (AID 434977;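 active = calcium signal rise above buffer-control mean plus 5 SD in both duplicates, and also a hit in the primary screen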); conditions: Fluo-4 calcium flux, at 10 µM; hits give high values
[13] = calcium flux inhibitors in TRPC4/5HT1a cells, confirmation, counter-screen for TRPC4 inhibitor project, cell-based, second counter screen, HEK293 TRPC4/5HT1a, Fluo-4 (AID 434978;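 active = primary screen active whose calcium signal fell more than 3 SD beyond the full-serotonin control mean in both duplicate plates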;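 for outcome: serotonin given first at submaximal then at maximal dose after compound preincubation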); conditions: Fluo-4 calcium flux, at 10 µM, serotonin added to trigger calcium flux; hits give high values
[14] = system: TRPC4 (mouse), co-expressed with 5HT1a in HEK293; experiment: calcium flux potentiators in TRPC4/5HT1a cells, confirmation, counter-screen for TRPC4 potentiator project, cell-based, second counter screen, HEK293 TRPC4/5HT1a, Fluo-4 (AID 434979;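 active = signal rise over 3 SD above mean of control wells given weak agonist, in both repeats and first screen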); conditions: Fluo-4 calcium flux, at 10 µM, serotonin added at its EC20 dose; hits give high values
[15] = calcium flux activation in mu-opioid HEK293 cells, confirmation, counter-screen for TRPC4 activator project, cell-based, HEK293 mu-opioid receptor line (AID 449723;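 active = hit in primary screen, with calcium signal over 5 SD above buffer well mean in both duplicates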;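 note: counter screen cells carry the mu-opioid receptor alone and lack TRPC4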); conditions: Fluo-4 calcium fluorescence, at 10 µM; hits give high values
[16] = calcium flux enhancement in mu-opioid HEK293 cells, confirmation, counter-screen for TRPC4 allosteric potentiator project, cell-based, HEK293 mu-opioid receptor line (AID 449724;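 active = calcium signal rise more than 3 SD above the low-dose agonist control mean, in both duplicate plates and the primary screen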); conditions: Fluo-4 calcium flux, at 10 µM, compound added before EC20 DAMGO stimulus; hits give high values

Short transient receptor potential channel 6 (Mus musculus), sequence (Q61143 whole entry, looked up): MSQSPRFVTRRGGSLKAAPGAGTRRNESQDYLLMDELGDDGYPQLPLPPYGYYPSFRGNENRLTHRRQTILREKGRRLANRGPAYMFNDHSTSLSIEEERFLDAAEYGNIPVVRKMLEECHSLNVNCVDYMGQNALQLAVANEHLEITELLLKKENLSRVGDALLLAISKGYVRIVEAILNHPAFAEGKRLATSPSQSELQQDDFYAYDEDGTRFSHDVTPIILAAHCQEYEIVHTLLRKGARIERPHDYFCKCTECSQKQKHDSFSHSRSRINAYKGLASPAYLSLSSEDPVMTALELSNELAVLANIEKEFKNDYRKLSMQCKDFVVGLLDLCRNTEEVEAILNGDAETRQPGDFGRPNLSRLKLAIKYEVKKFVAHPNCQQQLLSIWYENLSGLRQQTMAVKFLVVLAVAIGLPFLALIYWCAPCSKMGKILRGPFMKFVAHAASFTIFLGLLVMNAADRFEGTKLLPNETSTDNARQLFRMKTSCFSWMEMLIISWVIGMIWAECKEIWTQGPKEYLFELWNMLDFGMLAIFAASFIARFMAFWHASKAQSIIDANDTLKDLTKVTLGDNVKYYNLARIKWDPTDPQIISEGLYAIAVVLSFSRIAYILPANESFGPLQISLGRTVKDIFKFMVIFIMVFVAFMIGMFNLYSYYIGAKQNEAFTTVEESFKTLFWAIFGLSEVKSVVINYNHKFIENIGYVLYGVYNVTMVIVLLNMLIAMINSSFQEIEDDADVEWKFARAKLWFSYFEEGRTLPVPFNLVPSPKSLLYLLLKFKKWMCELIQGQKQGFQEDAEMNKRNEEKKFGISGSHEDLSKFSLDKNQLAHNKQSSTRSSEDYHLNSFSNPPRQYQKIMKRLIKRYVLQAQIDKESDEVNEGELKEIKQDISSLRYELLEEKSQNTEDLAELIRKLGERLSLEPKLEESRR
Short transient receptor potential channel 4 (Mus musculus), sequence (Q9QUQ5 whole entry, looked up): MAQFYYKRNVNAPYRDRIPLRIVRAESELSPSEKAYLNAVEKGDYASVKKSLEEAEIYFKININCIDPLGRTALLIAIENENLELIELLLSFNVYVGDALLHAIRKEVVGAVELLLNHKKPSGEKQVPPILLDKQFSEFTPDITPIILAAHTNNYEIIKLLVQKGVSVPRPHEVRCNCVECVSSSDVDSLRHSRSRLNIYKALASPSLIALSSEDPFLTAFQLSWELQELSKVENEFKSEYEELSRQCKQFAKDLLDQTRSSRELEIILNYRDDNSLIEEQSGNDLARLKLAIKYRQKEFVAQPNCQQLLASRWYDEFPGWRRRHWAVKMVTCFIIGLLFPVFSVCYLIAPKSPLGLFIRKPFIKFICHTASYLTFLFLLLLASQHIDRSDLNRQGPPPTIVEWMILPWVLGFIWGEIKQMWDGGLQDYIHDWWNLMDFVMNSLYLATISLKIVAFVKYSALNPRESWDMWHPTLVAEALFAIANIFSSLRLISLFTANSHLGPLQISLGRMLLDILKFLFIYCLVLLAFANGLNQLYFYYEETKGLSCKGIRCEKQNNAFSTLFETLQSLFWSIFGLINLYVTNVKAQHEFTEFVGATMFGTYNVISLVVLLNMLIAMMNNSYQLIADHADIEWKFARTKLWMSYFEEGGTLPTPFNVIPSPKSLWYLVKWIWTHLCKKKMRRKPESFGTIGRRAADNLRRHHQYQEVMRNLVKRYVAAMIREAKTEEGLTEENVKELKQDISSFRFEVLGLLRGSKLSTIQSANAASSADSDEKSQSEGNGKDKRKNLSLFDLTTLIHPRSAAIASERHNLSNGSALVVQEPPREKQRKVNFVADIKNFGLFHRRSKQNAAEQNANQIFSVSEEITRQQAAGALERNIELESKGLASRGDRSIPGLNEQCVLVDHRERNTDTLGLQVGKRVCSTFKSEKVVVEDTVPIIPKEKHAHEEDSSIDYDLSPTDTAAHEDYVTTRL

SMILES | outcome [1] | outcome [2] | outcome [3] | outcome [4] | inhibition [5] | outcome [6] | outcome [7] | outcome [8] | outcome [9] | outcome [10] | outcome [11] | outcome [12] | outcome [13] | outcome [14] | outcome [15] | outcome [16] | inhibition [13] | inhibition [6]
CN(C)c1ccc(NC(=O)CN2C3CCCC2CC(NC(=O)c2ccccc2)C3)cc1 (stereo not drawn) | inactive | inactive | inactive | inactive | 71% (active) | inactive | inactive | inactive | inactive | inactive | inactive | inactive | inactive | inactive | inactive | inactive | – | –
COc1cccc(CNC(=O)CCC2CCCN(Cc3cc(Cl)ccc3O)C2)c1 (stereo not drawn) | inactive | inactive | inactive | inactive | 93% (active) | inactive | inactive | inactive | inactive | inactive | inactive | inactive | – | inactive | inactive | inactive | 29% (active) | –
O=C(Nc1ccc(Oc2ccccc2)nc1)C1CCN(Cc2ccccc2)CC1 | inactive | inactive | inactive | inactive | 74% (active) | inactive | inactive | inactive | inactive | inactive | inactive | inactive | – | inactive | inactive | inactive | 32.6% (active) | –
Cc1cc(OCc2cc(C(=O)NCC3(C)COC3)no2)cc(C)c1Cl | inactive | inactive | inactive | inactive | 66% (active) | inactive | inactive | inactive | inactive | inactive | inactive | inactive | – | inactive | inactive | inactive | 40.6% (active) | –
OCC1(Cc2ccccc2)CCCN(Cc2cnn(-c3ccccc3)c2)C1 (stereo not drawn) | inactive | inactive | inactive | inactive | 91% (active) | – | inactive | inactive | inactive | inactive | inactive | inactive | – | inactive | inactive | inactive | 36.1% (active) | 42% (active)
CC(Oc1ccc(Cl)cc1Cl)c1nc(-c2ccccn2)no1 (stereo not drawn) | inactive | inactive | inactive | inactive | 89% (active) | – | inactive | inactive | inactive | inactive | inactive | inactive | – | inactive | inactive | inactive | 22.7% (active) | 53% (active)
CCCCC(CC)c1nnc(NC(=O)c2cccs2)s1 (stereo not drawn) | inactive | inactive | inactive | inactive | 90% (active) | inactive | inactive | inactive | inactive | inactive | inactive | inactive | – | inactive | inactive | inactive | 40.9% (active) | –
O=C(Cc1ccccc1)Nc1ccccc1Sc1ccccc1 | inactive | inactive | inactive | inactive | 86% (active) | inactive | inactive | inactive | inactive | inactive | inactive | inactive | – | inactive | inactive | inactive | 40.9% (active) | –
